# Data reported in PubChem BioAssay.
# The source made the active and inactive calls.
# Legend:
# Albumin (Bos taurus) = Albumin (Bos taurus) (UniProt P02769); assay: compounds binding labelled BSA control protein – biochemical, small-molecule microarray, Alexa647 label, 635/667 nm fluorescence, artefact control for SMM control protein annotation, profiling panel (AID 1118); settings: BSA-A647 binding, fluorescence 635 nm, higher = more signal;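 also: score merges 667 nm emission intensity and signal-to-noise per printed compound spot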
# [1] = probe aXIP binding to arrayed compounds – biochemical, NeuroSMM set, 635/667 nm fluorescence, primary screen (AID 1119); settings: small-molecule microarray, higher = more signal, called active from +8 up or from −8 down;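 also: probe is the protein aXip251-270 applied at 1 µg/mL to compound-printed slides; binding of probe to printed compounds measured as 667 nm fluorescence plus signal to noise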
# [2] = probe aNOTCH3 binding on compound microarray – biochemical, small-molecule microarray, 635/667 nm fluorescence, primary screen (AID 1120); settings: higher = more signal;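 also: probe is a biotin-tagged antibody raised against NOTCH3 rather than NOTCH3 protein; score merges spot fluorescence near 667 nm with spot signal to noise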
# [3] = probe aNOTCH2 binding on compound microarray – biochemical, small-molecule microarray, 635/667 nm fluorescence, primary screen (AID 1121); settings: higher = more signal;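 also: score merges feature fluorescence read at 667 nm with its signal to noise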
# [4] = target: Carbonic anhydrase 2 (Homo sapiens) (UniProt P00918); assay: compounds binding carbonic anhydrase 2 – biochemical, small-molecule microarray, Alexa647-labelled CAII, profiling panel (AID 1122); settings: CAII-A647 binding fluorescence, higher = more signal
# [5] = COS7 lysate on small-molecule microarray, probe aHis, 635 nm (AID 1123); settings: COS7 cell lysate, fluorescence, higher = more signal;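 also: z-score combines 667nm fluorescence intensity with signal-to-noise per printed compound spot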
# [6] = probe aLAP1 signal on lysate-treated microarray – cell lysate, small-molecule microarray, COS7 lysate, primary screen (AID 1124); settings: probe aLAP1, fluorescence, higher = more signal;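 also: lysate comes from COS7 cells expressing LAP1 and is applied at 0.3 µg/mL; score merges spot fluorescence near 667 nm with signal-to-noise over triplicate slides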
# Sam68 (KHDRBS1) = assay: compounds binding KHDRBS1 protein – biochemical, small-molecule microarray, 635 nm fluorescence, primary screen (AID 1125); settings: higher = more signal;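 also: score merges 667 nm channel intensity with signal to noise over triplicate slides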
# [7] = test system: Chordin-like protein 2 (CHRDL2); assay: compounds binding chordin-like 2 – biochemical, small-molecule microarray, 635 nm fluorescence, primary screen (AID 1126); settings: fluorescence 635 nm, higher = more signal;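 also: printed compound slides probed with Chrdl2 protein at 4 µg/mL for 1 h at 4 C; score merges 667 nm emission intensity with signal to noise over three replicate slides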
# [8] = target: Concanavalin-A (Canavalia ensiformis) (UniProt P02866); assay: compounds binding concanavalin A lectin – biochemical, small-molecule microarray, Alexa647 label, 635 nm, artefact control for SMM control protein annotation, primary screen (AID 1127); settings: ConA-A647 binding fluorescence, higher = more signal;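 also: z combines 667 nm emission intensity with signal-to-noise across three replicate slides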
# Concanavalin-A (Canavalia ensiformis), sequence (P02866 whole entry, looked up): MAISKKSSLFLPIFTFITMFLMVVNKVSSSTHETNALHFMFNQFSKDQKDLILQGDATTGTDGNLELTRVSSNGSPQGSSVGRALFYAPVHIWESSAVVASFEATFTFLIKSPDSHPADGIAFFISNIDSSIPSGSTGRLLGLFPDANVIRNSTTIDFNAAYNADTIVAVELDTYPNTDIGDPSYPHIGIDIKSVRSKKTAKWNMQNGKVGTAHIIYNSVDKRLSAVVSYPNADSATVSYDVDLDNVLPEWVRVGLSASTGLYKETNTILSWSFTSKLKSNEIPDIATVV
# Albumin (Bos taurus), sequence (P02769 whole entry, looked up): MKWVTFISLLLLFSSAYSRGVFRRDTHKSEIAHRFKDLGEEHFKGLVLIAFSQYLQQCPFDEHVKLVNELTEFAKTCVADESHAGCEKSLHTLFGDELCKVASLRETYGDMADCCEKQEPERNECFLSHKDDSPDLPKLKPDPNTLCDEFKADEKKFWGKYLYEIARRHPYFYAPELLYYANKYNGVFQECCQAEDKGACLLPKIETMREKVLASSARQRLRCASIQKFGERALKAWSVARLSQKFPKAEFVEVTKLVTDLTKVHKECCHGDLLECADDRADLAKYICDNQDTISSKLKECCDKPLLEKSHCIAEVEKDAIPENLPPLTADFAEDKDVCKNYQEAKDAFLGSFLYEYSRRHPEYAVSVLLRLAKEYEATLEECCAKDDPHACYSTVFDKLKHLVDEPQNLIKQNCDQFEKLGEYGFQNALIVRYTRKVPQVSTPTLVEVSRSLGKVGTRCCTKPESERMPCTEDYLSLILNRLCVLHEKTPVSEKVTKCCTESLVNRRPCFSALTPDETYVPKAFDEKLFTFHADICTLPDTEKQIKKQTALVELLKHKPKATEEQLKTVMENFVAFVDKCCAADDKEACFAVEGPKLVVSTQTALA
SMILES,composite z-score (Albumin (Bos taurus)),composite Z-score [1],composite z-score [2],composite z-score [3],composite z-score [4],composite z-score [5],composite z-score [6],composite z-score (Sam68 (KHDRBS1)),composite z-score [7],composite z-score [8]
CCOC(=O)C1=C[C@@H](c2ccccc2)N(S(=O)(=O)c2ccc(C)cc2)[C@H]1c1cccc(Cl)c1,0.895,-0.101 (inactive),0.224,0.152,0.703,-0.102,0.882,1.31,-0.599,1.11
COc1ccc([Si](C)(C)[C@H]2[C@H](CCn3cc([C@H](O)c4ccccc4)nn3)O[C@@]3(C(=O)N(Cc4ccc(N5CCOC5=O)cc4)c4ccccc43)[C@@H]2C)cc1,-0.397,0.486 (inactive),-0.172,-0.186,-0.586,-0.55,-1.14,-0.426,-0.586,-0.321
COc1ccc([Si](C)(C)[C@@H]2[C@@H](CC(=O)N3CCC[C@H]3CO)O[C@]3(C(=O)N(Cc4ccc(N5C(=O)c6cccc7cccc5c67)cc4)c4ccccc43)[C@H]2C)cc1,-0.647,0.296 (inactive),0.0996,-0.148,0.447,1.77,0.323,1.29,1.3,0.892
CN(C)CCCNC(=O)[C@@]1(c2ccc([N+](=O)[O-])cc2)CC(=O)N(CC23CC4CC(CC(C4)C2)C3)[C@@H]1c1ccc(CO)cc1,0.0561,-0.137 (inactive),0.683,0.094,0.49,3.43,0.82,1.3,1.07,1.15
COc1ccc([Si](C)(C)[C@@H]2[C@@H](CCO)O[C@]3(C(=O)N(Cc4cccc(N5C(=O)c6cccc7cccc5c67)c4)c4ccccc43)[C@H]2C)cc1,0.219,-0.139 (inactive),-0.0947,-0.101,0.428,1.17,-0.179,0.262,-0.512,0.48
CC(=O)n1cc(C(O)C2C=CC3C(=O)N(c4ccccc4)C(=O)C3N2Nc2ccccc2)c2ccccc21 (stereo not given),0.408,0.197 (inactive),0.504,0.207,0.788,1.08,0.697,0.897,0.8,0.183
CN(C)CCCNC(=O)[C@@H]1c2ccccc2C(=O)N(CC23CC4CC(CC(C4)C2)C3)[C@H]1c1ccc(CO)cc1,0.821,2.01 (inactive),-0.001,-0.0984,0.344,2.62,2.1,1.3,0.452,1.18
CCOC(=O)C[C@H]1[C@H](OC(=O)Cc2ccc3c(c2)OCO3)[C@@H](NC(=O)Cc2ccc(OC)cc2)c2cc(OCCCO)ccc2N1C(=O)c1ccccc1,0.793,-0.0539 (inactive),-0.141,-0.0502,0.461,0.682,-0.0207,1.01,-0.353,0.277
COC(=O)C1(Cc2ccccc2)C=C2C(=C(C(C)C)C(=O)C2C)CN1 (stereo not given),0.628,2.34 (inactive),0.183,0.168,0.676,1.62,0.6,-1.52,-1.3,-1.83
C=CCOC(=O)[C@H]1[C@@H]2C(=O)O[C@@H](c3ccccc3)[C@@H](c3ccccc3)N2[C@@H](c2ccc(OCCOC(=O)[C@H]3C[C@H]4C(=O)N[C@@H](Cc5ccccc5)C(=O)N4[C@H]3c3cccc(OCCO)c3)cc2)[C@]12C(=O)Nc1ccc(I)cc12,-0.291,1.02 (inactive),0.071,-0.117,0.487,-0.0456,0.335,1.28,1.25,1.12
CCCCN1CC=CC23O[C@@H]4/C=C\CCC(C)OC(=O)C4[C@H]2C(=O)N(CCCCCCO)[C@@H]3C1=O (stereo not given in full),0.5,-0.59 (inactive),-0.307,-0.228,0.86,0.177,0.54,-0.168,-0.361,-0.34
C=C[C@@H](C)[C@H](OC(=O)Nc1ccc(SC)cc1)c1ccc(OCCO)cc1,-0.145,-0.109 (inactive),0.132,-0.259,0.449,0.476,-0.0181,-0.867,-0.61,-0.345
O=C1O[C@@H](c2ccccc2)[C@@H](c2ccccc2)N2[C@@H](c3ccccc3OCCO)[C@]3(C(=O)Nc4ccc(C#CCCO)cc43)[C@@H](C(=O)N3CCN(c4ncccn4)CC3)[C@H]12,0.717,1.37 (inactive),0.0208,-0.0811,0.298,2.09,0.176,1.19,0.0179,1.12
